# System: HFF
# Assay: cell viability relative to DMSO control; higher = less cytotoxic
# Details: 1 µM; 72 h
# Experimental: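 Single-dose cytotoxicity screen of the MMV Pandemic Response Box at 1 uM on human foreskin fibroblasts (HFF), 72 h at 37 C. Viability measured by MTT (OD 550 nm) and normalised to the DMSO control (% survival).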
row,SMILES,cell viability [%]
1,Clc1ccc(Cn2c(CN3CCCC3)nc3ccccc32)cc1,67.7
2,Oc1c(C(Nc2nc3ccccc3s2)c2ccc(OC(F)F)cc2)ccc2cccnc12 (configuration not stated),57.5
3,O=[N+]([O-])/C(Br)=C/c1ccc(Br)o1,63.2
4,CC(C)(C)NC(=O)[C@@H]1CN(Cc2cnc3occc3c2)CCN1C[C@@H](O)C[C@@H](Cc1ccccc1)C(=O)N[C@H]1c2ccccc2C[C@H]1O,72.6
5,CN(C)[C@@H]1C(=O)C(C(N)=O)=C(O)[C@@]2(O)C(=O)C3=C(O)c4c(O)c(NC(=O)CN5CCCC5)cc(F)c4C[C@H]3C[C@@H]12,66
6,Cc1cccc(C)c1C(=O)Nc1nc(-c2ccccn2)cc2ccccc12,74.7
7,CCCCCc1ccc(C(=O)NCCn2cc(CCCCCc3c[nH]c(N)n3)nn2)cc1,66.1
8,COc1ccc2cc3[n+](cc2c1OCCN(CCn1cncn1)Cc1ccc(F)cc1F)CCc1cc2c(cc1-3)OCO2,61.3
9,Cc1nc2ccc(Oc3ccccc3)cc2c2c1CCN2CCc1ccccc1,76.7
10,c1cc(CN2CCCNCCNCCCNCC2)ccc1CN1CCCNCCNCCCNCC1,63.9
11,COc1ccc(NC(=O)CC2Sc3ncnn3C2=O)cc1 (configuration not stated),73.4
12,COc1ccc(SCC(=O)N2c3ccccc3Sc3ccccc32)cc1,69.2
13,O=C(Nc1ccc(Cl)c(C(F)(F)F)c1)C(CCCl)C(=O)Nc1ccc(Cl)c(C(F)(F)F)c1,79
14,Clc1ccc(COC(Cn2ccnc2)c2ccc(Cl)cc2Cl)c(Cl)c1 (configuration not stated),66.8
15,CN1CCN(Cc2ccc(-c3cnc4[nH]cc(-c5ccc6[nH]ccc6c5)c4c3)cc2)CC1,75.3
16,Nc1nnnn1CCOc1c2[nH]c3ccc(Cl)cc3c2cc2c1[nH]c1ccc(Cl)cc12,65.4
17,O=C(O)c1cc(-c2ccccc2)nc2ccccc12,70.7
18,O=c1[nH]cnc2c1ncn2[C@H]1CC[C@@H](CO)O1,72.2
19,CC(C)/N=c1\cc2n(-c3ccc(Cl)cc3)c3ccccc3nc-2cc1Nc1ccc(Cl)cc1,72.6

row,SMILES,cell viability [%]
1,CC(C)Nc1nc2cc(Cl)c(Cl)cc2n1[C@H]1O[C@@H](CO)[C@H](O)[C@@H]1O,67.8
2,O=C(Nc1nnc(-c2ccccc2)o1)c1ccc(F)cc1,65.2
3,COc1ccc(CNC(=O)C2CCN([C@H](C)c3cccc4ccccc34)CC2)cc1,62.6
4,N=C(N)c1ccc(COc2ccc(Cl)cc2)cc1,65.4
5,Oc1ccc(NCc2ccccc2OCc2ccccc2)cc1,70.1
6,NCC(=O)Nc1ccc(-n2nc(C(F)(F)F)cc2-c2ccc3c(ccc4ccccc43)c2)cc1,80.7
7,Cc1ccccc1NC(=O)Nc1cccc([N+](=O)[O-])c1,71.1
8,Cc1ccn2c(C(=O)NCc3ccccc3)c(C)nc2c1,66.8
9,CC(C)Cn1c(=O)n(C)c(=O)c2c(-c3cncn3C)n(Cc3cccc4ccccc34)nc21,63.1
10,O=S(=O)(Nc1ccccc1)c1ccc(NC(=S)Nc2ccccc2)cc1,66.2
11,CNC(=O)C1O[C@@H](n2cnc3c(NCc4cccc(I)c4)nc(Cl)nc32)[C@H](O)[C@@H]1O (some centres not stated),61.2
12,CCNC(=O)Nc1cc(-c2ccccc2)c(-c2cncc(C(=O)O)c2)cn1,63.8
13,CSC[C@H]1CN(Cc2c[nH]c3c(N)ncnc23)C[C@@H]1O,61.5
14,O=C(NC(=O)N1CCCc2ccccc21)c1ccc(Cl)cc1Cl,70.2
15,O=S(=O)(Nc1ccc(O)cc1)c1cccc2cccnc12,66.5
16,NC[C@H]1OB(O)c2c(OCCCO)cccc21,69.9
17,O=C(Nc1nnc(-c2ccc(Cl)cc2)o1)c1ccc(F)cc1,65.9
18,O=C(Nc1ccc(-c2ccccc2)cc1)C1=C(O)C(Cc2ccccc2)OC1=O (configuration not stated),69.3
